Drawing on PubChem BioAssay AID720596 (The Scripps Research Institute Molecular Screening Center, 2013), this text covers inhibition for 88 compounds.

Where “and” joins values, the source holds several entries; their conditions need not be identical. Equal entries are not always repeated. Out of some 370,000 compounds screened, about 1,600 (0.43%) were called active. What follows is part of a selection rich in actives, with near analogues and random picks from the rest. A number with no mark means an inactive call. Cut-off read from the data, not from the text of the source: active = inhibition above about 24%; inactive = the rest.

As a reminder, the inhibition is the relative decrease from the control value, in per cent.

For this assay, the target named is Major prion protein (Homo sapiens) (UniProt P04156). Kind of assay: inhibitors of human cell surface prion protein PrPC, primary screen, cell-based, TR-FRET (AID 720596). Note: 0% = median of the test wells and 100% = reference compound wells. The following applies: TR-FRET read-out, at 13.8 µM, active compounds read high. (TR-FRET usually uses a lanthanide donor and a delayed reading to cut background.)
As for `CCc1c(C)[nH]c(=S)c(C#N)c1C`, the inhibition is 10%. The value for `CCc1nc(SCC(=O)NNC(=O)c2ccc(C)cc2)c2ccccc2n1` was 97.6% (active). As to `CSc1nnc(CNC(=O)c2ccccc2)n1-c1ccc(F)cc1`, the inhibition was 0.49%. The value for `Cc1noc(C)c1NC(=O)Nc1ccc2c(c1)C(=O)N([C@H](C)CO)C[C@H](C)[C@@H](CN(C)S(=O)(=O)c1cn(C)cn1)O2` was 3.79%.

In the case of `Nc1cc2c(cc1Br)-c1ccc(F)cc1C2=O`, the inhibition is -0.15%. As to `CC(=O)Nc1cccc(OCC(=O)/C=C2\N(C)c3ccccc3C2(C)C)c1`, the inhibition is 29.7% (active).

In the case of `CC(=O)Nc1ccc(S(=O)(=O)N2CCC(NC(=O)c3ccccc3)CC2)cc1`, the inhibition is -5.81%.

With `O=C(CCCNS(=O)(=O)c1cccc2nsnc12)NCCN1CCN(c2ccccc2F)CC1`, the inhibition is -22.9%. `C=CCC[C@@H](CCCCC)OC(=O)/C=C/[C@@H](O)[C@H](O)C[C@H](O)CC=C`: the inhibition was -5.85%. `CC(=O)c1nc(N2C(=O)C3CC=C(C)CC3C2=O)sc1C` (stereo not drawn): the inhibition is 38.2% (active). In the case of `COc1ccc(-c2cc(-c3nnc(SCc4ccc([N+](=O)[O-])cc4)n3N)[nH]n2)cc1`, the inhibition is 0.13%. The figure for `O=C(COC(=O)CNC(=O)C1CCCCC1)Nc1cccc(F)c1` is -5.42%. Consider `COc1ccc(CN2CCC(c3nc4ccc(Cl)cc4[nH]3)CC2)cc1`, for which the inhibition was -13.1%. The figure for `CC(=O)N1CCCc2cc(S(=O)(=O)N3CCCC(C(=O)NCc4ccc(Cl)cc4)C3)ccc21` (stereo not drawn) is 29.3% (active); for `Cc1cccc(CC(=O)N2CCN=C2SCc2ccc([N+](=O)[O-])cc2)c1` it is -5.21%; for `CCCCCCCC(=O)NC(Nc1ccccc1OC)C(Cl)(Cl)Cl` (stereo not drawn) it is 1.28%.

Consider `CC(C)n1c(=S)[nH]c2cc(C(F)(F)F)ccc21`, for which the inhibition is -2.04%. The figure for `Cc1ccc(C)c2[nH]c(=O)c(CCNC(=O)c3cccs3)cc12` is 1.05%; for `Cc1oc(-c2ccccc2Cl)[n+]([O-])c1C` it is -0.12%; for `O=C(CSc1nc2c(c(=O)[nH]1)CCCC2)N1CCCCC1` it is 3.4%. Consider `COc1ccc(S(=O)(=O)N2CCOCC2)cc1NC(=O)CSc1cc(C)ccc1C`, for which the inhibition was -4.51%. Regarding `CCCCN(CC)C(=O)C1CCCN(S(=O)(=O)c2cccc3nsnc23)C1` (stereo not drawn), the inhibition is -27.1%.

Take `COCCNC(=O)C1(C)CCCN(Cc2cccc(F)c2)C1` (stereo not drawn): the inhibition is 10.6%. Regarding `O=C(Nc1ccc(N2CCN(C(=O)c3ccccc3)CC2)c(Cl)c1)c1ncn[nH]1`, the inhibition is 11.2%. As to `Cc1ccc(Cl)cc1NC(=O)C1CCN(S(C)(=O)=O)CC1`, the inhibition is 4.88%.

With `N#Cc1c(N)nc2c3c(sc(=N)c2c1N)NC(=O)CC3c1ccccc1Cl` (stereo not drawn), the inhibition is 31.5% (active). With `CCN(Cc1ccncc1)C(=S)Nc1ccccc1C`, the inhibition was 0.38%.

As for `N#Cc1c(-c2cccs2)nc(SCC(=O)c2ccc(Br)cc2)[nH]c1=O`, the inhibition was 49.9% (active). Consider `Cc1ccc(S(=O)(=O)N2CCOCC2)cc1NC(=O)c1ccncc1`, for which the inhibition is 7.08%. Take `NC(=O)C1CCN(Cc2nc3c(Br)cc(Br)cc3c(=O)[nH]2)CC1`: the inhibition was 28.2% (active). The value for `CC(C)(C)NC(=O)COc1ccc(CNc2ccc3[nH]c(=O)[nH]c3c2)cc1` was -1.03%; that for `CC(C)c1ccc(S(=O)(=O)N2CCN(C(=O)CN3C(=O)NC(C)(c4ccccc4)C3=O)CC2)cc1` (stereo not drawn) was -0.25%. As for `CCOc1ccc(Oc2c(Cl)cnn(-c3ccc(C)cc3)c2=O)cc1`, the inhibition was -10.9%. As for `N#Cc1c(-c2ccc(F)cc2)cc(C2CC2)nc1SCC(=O)c1cccs1`, the inhibition was 8.6%. As to `COc1ccc(CCNC(=O)COc2ccc3c(c2)OCO3)cc1`, the inhibition is -3.21%.

Regarding `Cc1sc(NC(=O)C2C3CCC(O3)C2C(=O)O)c(C(=O)OC(C)C)c1-c1ccc(Cl)cc1` (stereo not drawn), the inhibition was 7.78%.

With `N#Cc1ccc(OCC(=O)Nc2nc(-c3ccccn3)cs2)cc1`, the inhibition is 32.4% (active). On to `CC(=O)c1c(C)[nH]c(C(=O)OCC(=O)Nc2c(C)n(C)n(-c3ccccc3)c2=O)c1C`, for which the inhibition is 6.5%.

In the case of `Cc1nnc(SCC(=O)NCc2cccs2)[nH]c1=O`, the inhibition is 0.4%. `CCC(C)(O)C(=O)OC1C(=O)OC2CC3C(C)=CC(=O)C(O)C3(C)C3C4(O)OCC23C1C(C)C4O` (stereo not drawn): the inhibition was 83.1% (active). For the compound `Cc1nnc(NC(=O)CSc2nc(C3CCCCC3)nc3ccccc23)s1`, the inhibition is 2.15%. Take `CCSc1nc(C)c(CCOc2cccc(C)c2)c(=O)[nH]1`: the inhibition is 4.37%. For the compound `CC(=O)N1c2ccc(S(=O)(=O)N3CCC(C(=O)NC4CCCCC4C)CC3)cc2CC1C` (stereo not drawn), the inhibition was 6.59%. Consider `COc1cc2c(cc1OC)C(=O)NCC(C)(C)O2`, for which the inhibition is 6.88%. Turning to `CCN(c1ccccc1)S(=O)(=O)c1ccc2[nH]c(=O)[nH]c2c1`, the inhibition was -6.81%. The value for `CC(=O)c1ccc(S(=O)(=O)N(C)CCCC(=O)N(C)Cc2ccccc2F)cc1` was 3.84%; that for `O=C(/C=C/c1cnc2ccccc2n1)NC1CCCCCC1` was -28.9%; that for `CC(=O)N1c2ccc(S(=O)(=O)N3CCCC(C(=O)Nc4ccc(C)cc4C)C3)cc2CC1C` (stereo not drawn) was 6.63%. In the case of `C=CCN1C(=O)C2(C(C(=O)OCC)=C(N)Oc3c2c(=O)oc2ccccc32)c2ccccc21` (stereo not drawn), the inhibition is 8.11%.

Take `Cc1ccc(Oc2cnn(-c3ccccc3)c(=O)c2Br)cc1`: the inhibition is 32.8% (active). The figure for `O=C(OCCN1C(=O)c2ccccc2C1=O)Oc1ccccc1` is -3.25%; for `CC(=O)Nc1ccc(S(=O)(=O)NNC(=O)CCc2ccccc2)cc1` it is -0.14%.

Take `CCOC(=O)c1c(C)[nH]c(=S)c(C#N)c1-c1ccccc1`: the inhibition is 36.6% (active).

As for `Cc1nn(-c2ccccc2)c(=O)c2noc(C)c12`, the inhibition was 1.14%.

For the compound `CC(C)CCN1CCC(C)(NC(=O)c2ccccc2)C1=O` (stereo not drawn), the inhibition is -6.7%. The value for `N#Cc1ccc(-c2nc3c(Cl)cc(C(F)(F)F)cn3c2Cc2ccccc2C(F)(F)F)cc1` was 6.77%; that for `N#Cc1ccccc1Sc1ccccc1C(=O)OCC(=O)NC1CCCCC1` was -7.2%. As for `Cc1ccc(Cl)cc1N1CCN(C(=O)c2cccc3c(=O)c(C)c(-c4ccccc4)oc23)CC1`, the inhibition was 3.53%.

Regarding `COc1ccc(Cn2cc(COC(=O)N(C)Cc3ccccc3)nn2)cc1`, the inhibition was 6.15%. With `CC(c1cccnc1)N(CCN(C)C)C(=O)Nc1ccc(Cl)c(Cl)c1` (stereo not drawn), the inhibition was 2.3%. `CSc1nccc(NC(=O)c2ccc(C(C)(C)C)cc2)n1`: the inhibition is 29.4% (active). The value for `CC(=O)c1ccc(NC(=O)c2sc3nc4n(c(=O)c3c2C)CCCCC4)cc1` was 7.05%; that for `CCCCn1c(SCc2ncc(-c3ccccc3)o2)nc2cc(S(N)(=O)=O)ccc21` was 2.37%; that for `COc1ccc(C(=O)N2CCCCC2c2cc(C(=O)Nc3ccccc3)no2)cc1` (stereo not drawn) was 6.89%.

Turning to `CCOC(=O)c1c(C)oc2cc(Br)c(OCC(N)=O)cc12`, the inhibition is -4.57%.

Regarding `CC1(C(=O)NS(=O)(=O)Cc2cccc(Cl)c2)CCN1C(=O)Cc1ccc(Cl)cc1Cl` (stereo not drawn), the inhibition was 1.42%. The value for `COc1ccccc1NC(=O)COC(=O)CNC(=O)C1CCCCC1` was -3.12%.

Consider `COc1cc(C)c(C(C)C)cc1S(=O)(=O)n1ccnc1`, for which the inhibition is -1.35%.

With `CCN(Cc1ccccc1)C(=O)CN1C(=S)NC(C)(C)CC1C` (stereo not drawn), the inhibition is 6.01%. The value for `O=C(O)c1ccc(F)c(S(=O)(=O)Nc2ccccc2)c1` was -4.14%; that for `Cc1ccc(N2C(=O)N3[C@@H]4c5ccccc5OC[C@@H]4[C@@H](c4ccccc4)[C@@]3(C)C2=O)cc1` was -0.71%.

As for `CCc1nnc(NC(=O)CSc2nnc(COc3ccc(C#N)cc3)n2-c2ccccc2)s1`, the inhibition is 0.08%. The figure for `CN1/C(=C\C(=O)c2oc3ccccc3c2N)C(C)(C)c2ccccc21` is 51.8% (active); for `COc1cc(C(=O)N2Cc3ccc(Br)cc3-n3nncc3C2)cc(OC)c1OC` it is -0.36%. `O=C(Nc1nc2ccc(Cl)cc2s1)c1cc(-c2ccc(Cl)cc2)nc2ccccc12`: the inhibition was 6.81%.

For `C=CCn1c(=S)[nH]c2scc(-c3ccco3)c2c1=O`, the inhibition was 4.26%.

With `CN(C(=O)COC(=O)CCCc1c[nH]c2ccccc12)c1c(N)n(Cc2ccccc2)c(=O)[nH]c1=O`, the inhibition was 7.89%. On to `CC1=CC2=NC(=O)CC(C)(C(=O)N(CC(=O)NC(C)(C)C)Cc3ccccc3)N2C=C1` (stereo not drawn), for which the inhibition is -11.9%. The figure for `CC12CN(Cc3ccccc3)CC(C)(CN(Cc3ccccc3)C1)C2=NO` is -7.09%; for `Cc1nc(/N=C(\N)NC(=O)NC2CCCCC2)nc2ccccc12` it is 27.6% (active); for `Cc1c(C(=O)NCCN(C)C)oc2ccc(S(=O)(=O)N3CCCC3)cc12` it is 1.49%.

On to `O=C(Nc1c(Cl)c(C2CC2)nn1-c1ccccc1)C(Cl)(Cl)Cl`, for which the inhibition was 1.29%. The value for `c1ccc(CCC2=NCCn3cccc32)cc1` was -4.1% and -18.3%. With `Cc1cc(C(=O)NN=C/C=C/c2ccco2)n[nH]1`, the inhibition is -15.4%. The figure for `O=C(Nc1ccc([N+](=O)[O-])cc1)C1CC12CCC2` (stereo not drawn) is 3.59%. The value for `CC(=O)N1c2ccc(S(=O)(=O)N3CCC(C(=O)NCc4ccc(F)cc4)CC3)cc2CC1C` (stereo not drawn) was -0.57%; that for `Cc1nnc(NC(=O)CCC(=O)N2CCC(C)CC2)s1` was -8.95%. For the compound `CN(CCc1ccccc1)C(=O)c1cccc(NC(=O)Cc2ccc([N+](=O)[O-])cc2)c1`, the inhibition was -2.03%.
